# Bioassay records: PubChem, ICCB-Longwood Screening Facility, Harvard Medical School
# Vaccinia pol inh = vaccinia E9 polymerase processive synthesis inhibitors, primary screen, biochemical, absorbance | 0.94% of 46,000 active | AID 493162, 2011 | in vitro processive DNA synthesis, absorbance read-out; hits give low values | normalized absorbance, % (test concentration not listed); in the data active = normalized absorbance mostly below about 85%, no sharp cut-off; inactive = mostly above about 86%
# * = called active by the depositor; ! = not confirmed by another sample. The sample as a whole holds a higher share of hits than the screen did.
SMILES,Vaccinia pol inh
Cc1ccc(-c2nnc(NC(=O)COc3ccccc3)s2)cc1,93
O=C(CCCN1C(=O)c2cccnc2C1=O)Nc1ccc(C(F)(F)F)cc1,91
CCC(=O)N/C(N)=N\c1nc(C)c2ccccc2n1,99
COc1ccc2nc(C)c3c(c2c1)OC(C)C3 (stereo not drawn),99
CC(=O)N[C@@H](Cc1c[nH]c2ccccc12)C(=O)O,100
CCOC(=O)c1c(C)oc2c1c(CN1CCN(C)CC1)c(O)c1ccccc12,99
Cc1[nH]c2ccccc2c1SCCNC(=O)/C=C/c1ccc2c(c1)OCO2,106
CCC(=O)c1cc(Cl)cc(Cl)c1O,97
CCOC(=O)/C(=C(\C)O)C1(C(C#N)C(N)=O)CCCCC1 (stereo not drawn),101
Cc1ccccc1COc1ccc2oc(-c3ccccc3)c(C(=O)O)c2c1,87*
O=C(COc1ccc(Cl)cc1Cl)Nc1ccc(N2CCOCC2)cc1,108
COC(=O)c1c2c(n3ccc(C)cc13)C(=O)c1ccccc1C2=O,96
CCCC(C(=O)O)N1C(=O)/C(=C/c2ccccc2Cl)SC1=S (stereo not drawn),56*
O=C(NCCC1=CCCCC1)c1cc2c(s1)-c1ccccc1SC2,94
O=C1N/C(=N\O)S/C1=C/c1ccc(O)cc1,84*
CC1CCCC(NC(=O)COC(=O)c2ccc(O)cc2)C1C (stereo not drawn),94
O=C(Nc1ncc(-c2ccccc2)s1)c1cccc(N2C(=O)CCC2=O)c1,100
CCc1cc2c(=O)c(-c3ccc4c(c3)OCO4)coc2cc1O,82*
CCOc1ccc(-c2csc(/C(C#N)=C\Nc3ccc(NC(C)=O)cc3)n2)cc1,98
Cc1ccc(/C=C2\SC(=O)NC2=O)o1,83
O=C1c2ccccc2-c2n[nH]c(=O)c3ccc(N4CCOCC4)c1c23,99
O=C1c2ccccc2-c2onc3c(Br)cc(NCc4ccccc4)c1c23,99
CCN1C(=O)CC(c2cc(OC)c(OC)c(OC)c2)Sc2ccccc21 (stereo not drawn),102
COc1ncnc2sc(-c3ccccc3)cc12,103
CN(C(=S)NCCc1ccccc1)C1CCCCC1,101
SMILES,Vaccinia pol inh
N/C(=N\c1nc2ccccc2s1)NC(=O)c1cccc(Cl)c1,99
CCOC(=O)N1CCC(NC(=O)Nc2ccc3c(c2)CCO3)CC1,93
CCC1CCCCN1CCCNC(=O)c1cc2c(s1)CSC2 (stereo not drawn),102
O=C1CCC(=O)N1Nc1nc2ccccc2c2nc(-c3ccccc3)nn12,98
Cc1cc2ccccn2c1C(=O)c1ccccc1,103
CCN1/C(=C/c2scc[n+]2C)C=C(C)c2cc(OC)c3ccccc3c21,27*
CC1CCCC(C)N1CCNc1nc2ccccc2c2nc(-c3ccccc3)nn12 (stereo not drawn),59*
O=C(Nc1ccc(C#Cc2ccccc2)cc1)C(F)(F)F,103
COC[C@@H]1N=C(C)OC1c1ccccc1 (stereo partly drawn),91
CC(=O)Nc1ccccc1C(=NC1CCCCC1)C(=O)NC1CCCCC1,88
CCCC(=O)Oc1c(Sc2ccccc2)c(C)nn1-c1ccccc1,86
CC(C)(C)c1ccccc1OCC(=O)Nc1ccc(OCc2ccccc2)cc1,101
CC(=O)Oc1ccc2oc(-c3ccccc3)c(C(=O)O)c2c1,100
COC(=O)c1c2c(n3ccccc13)C(=O)c1ccccc1C2=O,62*
CN(C(=O)c1cc2c(s1)-c1ccccc1OC2)c1ccccc1,98
CCc1ccc2oc(-c3ccc(OC)cc3)cc(=NCC(=O)O)c2c1,96
Cc1ccc(/C=C/C(=O)O)o1,91
C(=NCc1cccnc1)c1c2ccccc2cc2ccccc12,42*
Cc1nc(N=C(N)N)nc2ccccc12,81
CCn1cc(C(=O)O)c(=O)c2cnc(N3CCNCC3)nc21,98
COc1ccc2sc(N(CCN(C)C)C(C)=O)nc2c1,99
CC(NC(=O)c1cccc(S(=O)(=O)N(C)C)c1)c1ccccc1 (stereo not drawn),102
CCCc1cc(=O)oc2cc(OCc3ccccc3)ccc12,100
CCOc1ccc2nc(NC(=O)C(C)C)sc2c1,115
CN(CCC#N)C(=O)c1ccc2c(c1)N(Cc1ccc(F)cc1)C(=O)c1ccccc1S2(=O)=O,83
SMILES,Vaccinia pol inh
Cc1cc(Cl)ccc1NS(=O)(=O)c1ccc2c(c1)[C@H]1C=CC[C@H]1[C@@H](c1ccccc1)N2,101
CCOC(=O)c1ccc(N=C(N)SCc2ccc(Cl)cc2)cc1,65*
O=C1C=CC(=O)c2c(O)cccc21,74*
C=C1C(C(=O)NCc2ccco2)C1C(=O)NCc1ccco1 (stereo not drawn),56*
O=C1c2cccc(O)c2C(=O)c2c(O)cccc21,100
CCOC(=O)N1CCC(N2C(=O)c3ccc(C(=O)O)cc3C2=O)CC1,102
O=C(COC(=O)c1cc2ccccc2o1)c1ccc(Br)cc1,95
